For 40 compounds, growth results are on record in PubChem BioAssay (NCI).

SMILES strings stand for the structures. This is part of a sample that, as a whole, favours compounds with a hit. Of some 83,000 tested, about 20% had one in any assay.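 Assay: single dose, 48 h. Readout: percent growth (0 = no net growth; negative = cell death). Active: <10.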 A number with no mark means an inactive call. Active and inactive are the calls of the source.

This assay concerns UACC-62 melanoma. The assay is described as follows: NCI-60 one-dose screen, 48 h (100 = growth as untreated, 0 = no growth, -100 = all killed). Particulars: 10 µM unless noted. The procedure: Growth inhibition of the UACC-62 human tumor cell line is measured as a screen for anti-cancer activity. Cells are grown in 96 well plates and exposed to the test compound for 48 hours. Compounds are tested at a single concentration, which is 10^-5 M for most compounds. The reported endpoint is percent growth (GI% or GIPRCNT), where numbers from 0 - 100% represent growth inhibition, and numbers from -100% - 0 represent cell death. For example, a value of 40 represents 60% growth inhibition. A value of 0 means no net growth occurred over the course of the experiment. A value of -40 indicates 40% of cells at the beginning of the experiment died by the end of the experiment. A value of -100 means all cells are dead at the end of the experiment.
NCI-60 Human Tumor Cell Lines Screen was performed using the standard one-dose NCI protocol, which is described in more detail at https://dtp.cancer.gov/discovery_development/nci-60/default.htm.
Compounds with GIPRCNT values below 10 were considered active. Activity score was based on GIPRCNT using the following formula: […]
Score is 0 for GIPRCNT values of 100 or above, 50 for GIPRCNT values of 0, and 100 for GIPRCNT values of -100.
As to `c1ccc([P+](c2ccccc2)(c2ccccc2)c2ccc3c4ccc([P+](c5ccccc5)(c5ccccc5)c5ccccc5)c5cccc(c6cccc2c63)c54)cc1`, the growth is 15%.

Turning to `Cc1ccc(-c2nc(N3CCCNCC3)c3oc(-c4ccc(C)cc4)nc3n2)cc1`, the growth is 92%.

With `CCN(CC)CCn1c2ccc(O)cc2c2sc3cc(O)ccc3c(=O)c21`, the growth was 39.4%.

In the case of `N#Cc1ccc(O)c(C2=NCC(c3cccc(Oc4ccccc4)c3)O2)c1` (stereo not given), the growth is -1.59% (active).

With `CC(C)c1ccc(C(=O)Nc2sc3c(c2C(N)=O)CCC(=O)C3)cc1`, the growth was -35.7% (active).

Turning to `CN(C)CC(C)(C)C(=O)/C=C/c1ccccc1`, the growth was -73.6% [25 µM] (active).

Consider `CCC(=C(c1ccc(OCCN2CCCCC2)cc1)c1ccc(OCCN2CCCCC2)cc1)c1ccc(Cl)cc1`, for which the growth is -89.7% (active).

Consider `CCn1cc(C(=O)O)c(=O)c2cc(F)c(N3CCN(CC(=O)Nc4ccc(S(=O)(=O)Nc5nccc(C)n5)cc4)C(C)C3)c(F)c21` (stereo not given), for which the growth was 94.2%.

`CC(C)c1ccc(Cc2cnc(NC(=O)c3cc(Br)cs3)s2)cc1`: the growth was 42.5%.

Take `Ic1ccc(OCCCCn2ccnc2)cc1`: the growth was 40.6%.

With `O=C(c1ccccc1)c1ccc(C2CCCCC2)cc1`, the growth is 86.8%.

In the case of `CCN1CCN(C(=O)[C@]23CCC(C)(C)C[C@@H]2C2=CC[C@@H]4[C@@]5(C)CCC(=O)C(C)(C)[C@@H]5CC[C@@]4(C)[C@]2(C)CC3)CC1`, the growth was 47.3%.

On to `CCc1ccc(CCCC(=O)O)cc1`, for which the growth is 96.8%.

For `C=C1CC[C@@H]2[C@](C)(COC(C)=O)[C@H](OC(C)=O)CC[C@@]2(C)[C@@H]1CC(Nc1ccc(S(=O)(=O)Nc2ncccn2)cc1)C1=CCOC1=O` (stereo not given in full), the growth is 3.93% (active).

With `O=C(N/N=C/c1ccc(Cl)cc1)c1[nH]c2ccc(Cl)cc2c1-c1ccccc1`, the growth was 30.7%.

Turning to `O=C(Nc1ccc(Oc2cccc(Cl)c2)c(Cl)c1)c1cccnc1`, the growth was 37.6%.

Regarding `O=S(=O)(c1ccccc1)n1cc2c(c1)-c1nc(Nc3ncccn3)sc1CC2`, the growth was 63.6%.

As to `CSc1nc(N)c(NS(=O)(=O)c2ccc(C(C)=O)cc2)c(=O)[nH]1`, the growth is 98.3%.

Consider `C=C1C(=O)O[C@H]2[C@H]1CC/C(COC(=O)NCc1ccc(Cn3c(=O)sn(CCCCC)c3=O)cc1)=C\CC[C@@]1(C)O[C@@H]21`, for which the growth is 46.5%.

As for `CCCC/C(CC)=N\NS(=O)(=O)c1ccc([N+](=O)[O-])cc1`, the growth was 98.5%.

On to `O=C(O)c1cn(C2CC2)c2cc(N3CCN(C(=O)N(c4ccccc4)c4nc(-c5ccccc5)cs4)CC3)c(F)cc2c1=O`, for which the growth is -4% (active).

With `CCC1=C[C@@H]2C[C@]3(C(=O)OC)c4[nH]c5ccccc5c4CC[N@+](CC(=O)Nc4cc5c(cc4OC)N(C)[C@H]4[C@@](O)(C(=O)OC)[C@H](OC(C)=O)[C@]6(CC)C=CCN7CC[C@]54[C@@H]76)(C2)[C@H]13`, the growth is 97.7%.

Turning to `O=C(Nc1ccc(Oc2cccc(F)c2)c(Cl)c1)c1cccnc1`, the growth is 31.2%.

With `COc1cc2c(c(OC)c1OC)CCC(c1cccc(C(=O)Nc3cccc(Cl)c3)c1)O2` (stereo not given), the growth is 53.4%.

On to `c1ccc(-c2oc(-c3ccccc3)c(CN3CCCCC3)c2CN2CCCCC2)cc1`, for which the growth is 37.6%.

Turning to `COc1ccc(C2=C(Nc3ccc(C(=O)Nc4ccccc4)cc3)C(=O)N(C)C2=O)cc1`, the growth is 92.3%.

With `O=C(C[C@]1(O)C(=O)Nc2ccccc21)c1cccc(C(F)(F)F)c1`, the growth is 78.3%.

Regarding `O=C(CN1C(=O)NC2NC(=O)NC21)N/N=C/c1ccccc1[N+](=O)[O-]` (stereo not given), the growth was 90.1%.

Consider `CCCCNC(=O)Oc1ccc(/C(=C(/C)Cc2ccc(OC)cc2)c2ccc(OCCN3CCCC3)cc2)cc1`, for which the growth was 45.4%.

As to `COC(=O)c1cc(N=C2NC(=O)/C(=C/C=C/c3ccccc3)S2)ccc1O`, the growth was 33.6%.

For `O=C1NC2(Nc3ccccc31)C(=O)Nc1c(Cl)cc(Cl)cc12` (stereo not given), the growth was 101%.

For `N#Cc1c(-c2ccc(Cl)cc2)nc(NN2C(=O)c3ccccc3C2=O)nc1N1CCOCC1`, the growth was 101%.

For `CSc1nc2ncc([N+](=O)[O-])c(=O)n2[nH]1`, the growth was 101%.

Take `Nc1ncnc2c1C(c1ccc(Br)cc1)c1sc3c(F)cccc3c1O2` (stereo not given): the growth was 80.1%.

On to `CC(=O)/C(=C\c1c(-c2ccccc2)[nH]c2ccccc12)S(C)(=O)=O`, for which the growth is 17.5%.

In the case of `OCCn1cc(-c2nc(-c3c[nH]c4ncccc34)cs2)c2cc(F)ccc21`, the growth was 63.3%.

Turning to `CC1=NC2=Nn3c(c4cnn(-c5ccccc5)c4n/c3=N\N)NN2C(c2ccccc2)=C1`, the growth was 77.6%.

On to `COc1ccc(-c2nc3c(ncc4ccc(=O)[nH]c43)s2)cc1`, for which the growth is 88.1%.

Turning to `CCN(CC)Cc1cc(C=C2C(=O)NC(=S)NC2=O)cc(OC)c1O`, the growth was 96.5%.

As to `Cc1ccc(C2=Nc3c(N)ncnc3NC(c3cccc(Nc4ccnc5cc(C(F)(F)F)ccc45)c3)C2)cc1` (stereo not given), the growth was 48.7%.
